The record followed here is PubChem BioAssay AID371 (SRMLSC, 2006).

Among all 3,300 compounds or so, about 280 (8.5%) were called active. The sample as a whole holds a higher share of actives than the screen did. Unmarked numbers belong to inactive results.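 Rule for the calls: active = mean growth inhibition over the two runs of 50% or more; inactive = mean growth inhibition under 50%.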

This assay can be described thus: A549 NSCLC cell proliferation inhibitors – ATP luminescence, human non-small cell lung line, primary screen (AID 371).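 Note: compound exposure lasted 72 h before the ATP read; 0% = untreated cell signal and 100% = no luminescence left.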 Conditions: at 10 µM, stronger effect = higher value.
For `COc1ccc(CCn2c(=N)c(C#N)cc3c(=O)n4ccccc4nc32)cc1`, the growth inhibition is 11.5%.

As for `C=CCOC(=O)C1=C(C)NC(SCC(=O)N(CC)CC)=C(C#N)C1c1ccco1` (stereo unspecified), the growth inhibition was 21.8%.

Take `COC(=O)c1sc(NC(=O)c2oc3ccccc3c2C)nc1C`: the growth inhibition is 33.4%. As for `COCCOC(=O)c1c(C)nc(SCC(=O)Nc2ccc(OC)cc2)c(C#N)c1-c1ccco1`, the growth inhibition is 5.46%.

Regarding `CC1(C)Cc2nc(NCCCO)c(C#N)cc2CO1`, the growth inhibition was -0.91%.

Consider `COc1ccc(-c2cc(=O)[nH]c(=O)[nH]2)cc1`, for which the growth inhibition was 1.67%. `CC1(C)Cc2c(C#N)c(N3CCOCC3)nc(-c3ccccc3)c2CO1`: the growth inhibition was 13.6%. Then `O=C(NCc1cccnc1)c1ccc(=O)oc1`, with -2.22%; and `O=C(O)C(O)c1ccco1` (stereo unspecified), with 3.07%; and `CN(C)CCCN1c2ccccc2CCc2ccc(Cl)cc21`, with 85.6% (active). For the molecule `CC(O)(C#CCN1CCOCC1)c1ccccc1` (stereo unspecified), the growth inhibition was 2.79%. Then `O=c1[nH]c(=O)n([C@H]2C[C@H](O)[C@@H](CO)O2)cc1F`, with 71% (active); and `COC(=O)c1[nH]c2cc(OC)ccc2c1NC(=O)CN1CCC(C(N)=O)CC1`, with -2.17%; and `Cc1cc(C)n(CC2CC(=O)N(c3ccc(C)c(Cl)c3)C2=O)n1` (stereo unspecified), with 0.93%. Consider `CCN(CC)c1ccc(C2Nc3cccc4cccc(c34)N2)c(O)c1`, for which the growth inhibition is 77.5% (active). Under `FC(F)(F)c1cccc(-n2cccc2/C=N/n2cnnc2)c1` stands 9.69%. Under `COC(=O)c1ccc(Cn2nnc3c(sc4nc(N5CCOCC5)c5c(c43)CCCC5)c2=O)o1` stands 3.34%. Under `COc1cc(C)nc(Oc2ccc(=O)n(C)n2)n1` stands -3.96%; under `CCCOC(=O)CSC1=C(C#N)C(c2ccc3c(c2)OCO3)CC(=O)N1` (stereo unspecified), 50.4% (active); under `Cc1nc2c(=O)n(C)c(=O)[nH]c2n1Cc1ccccc1`, 8.92%. Regarding `COc1cc(C2C(C(C)=O)=C(O)C(=O)N2c2ccc(Br)cn2)ccc1O` (stereo unspecified), the growth inhibition was 3.52%. Under `CC1(C)Cc2c(C#N)c(NCCc3ccccc3)nc(-c3ccco3)c2CO1` stands 1.2%. Under `CCC(NC(=O)Nc1nnc(C(F)(F)F)s1)(C(F)(F)F)C(F)(F)F` stands 81.7% (active); under `Cc1nc2sccn2c(=O)c1CCN1CCC(=C(c2ccccc2)c2ccc(F)cc2)CC1`, 88.3% (active); under `Cc1cn([C@H]2C[C@H](N=[N+]=[N-])[C@@H](CO)O2)c(=O)[nH]c1=O`, 7.02%.

Turning to `COc1cccc(Cn2c(NCC(C)C)nc3c2c(=O)n(C)c(=O)n3C)c1`, the growth inhibition is 2.01%.
